Assay results taken from paper PMC5540273 (PLoS ONE, 2017).

Experiments:
Conditions in all cases: concentration: 1 μM, replicates: in singlicate; n = 1
AAK1 = system: AAK1
ABL1-nonphosphorylated = system: ABL1-nonphosphorylated
ABL1-phosphorylated = system: ABL1-phosphorylated
ABL2 = system: ABL2
ACVR1B = system: ACVR1B
ACVR1 = system: ACVR1
ACVR2A = system: ACVR2A
ACVR2B = system: ACVR2B
ACVRL1 = system: ACVRL1
ADCK3 = system: T1, ADCK3
T1 construct: gene CABC1
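Also: KINOMEscan kinase panel screen.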

Compound | %Inh (AAK1) [%] | %Inh (ABL1-nonphosphorylated) [%] | %Inh (ABL1-phosphorylated) [%] | %Inh (ABL2) [%] | %Inh (ACVR1B) [%] | %Inh (ACVR1) [%] | %Inh (ACVR2A) [%] | %Inh (ACVR2B) [%] | %Inh (ACVRL1) [%] | %Inh (ADCK3) [%]
Cc1ccc(O)cc1Nc1ccnc2cc(-c3ccc(CN4CCCCC4)o3)ccc12 [GW557777] | 10 | 100 | 99.9 | 100 | 79 | 99.4 | 18 | 94.7 | 90.3 | 4
COc1cc(Nc2ccnc3cc(-c4ccncc4)ccc23)cc(OC)c1OC.Cl [GW494610] | 0 | 97.9 | 99.4 | 93 | 86 | 99.5 | 0 | 54 | 88 | 98.6
CN(c1ccc(NC(=O)Nc2cccc(Cl)c2)cc1)c1ccnc(N)n1.Cl [GW830707] | 0 | 0 | 0 | 3 | 4 | 0 | 0 | 0 | 9 | 0
COc1cccc2c(-c3ccncc3)c(-c3ccc(F)cc3)nn12 [GW468513] | 10 | 0 | 0 | 5 | 76 | 31 | 0 | 3 | 3 | 43
CN(c1ccc2c(c1)nc(NCc1ccccc1)n2C)c1ccnc(Nc2ccc(CS(C)(=O)=O)cc2)n1.Cl [GW811603] | 16 | 98.9 | 66 | 54 | 0 | 0 | 0 | 0 | 0 | 0
COc1cccc(-c2nc(-c3ccccc3)[nH]c2-c2ccncc2)c1 [SB-610250] | 2 | 0 | 8 | 27 | 0 | 24 | 0 | 0 | 2 | 8
Cl.N#CCc1ccc(Nc2nccc(Nc3ccc(Oc4ccccc4)cc3)n2)cc1 [GW639905] | 7 | 0 | 9 | 13 | 0 | 26 | 100 | 0 | 0 | 6
Cc1cccc(Nc2nc(N[C@H]3CCCC[C@H]3N)ncc2C(N)=O)c1.Cl [GSK986310] | 55 | 0 | 8 | 24 | 0 | 5 | 0 | 11 | 0 | 17
O=C(Nc1n[nH]c2cc(-c3cccs3)ccc12)C1CC1 [SB-731284] | 73 | 81 | 61 | 0 | 0 | 0 | 0 | 17 | 0 | 0
CN1CCN(Cc2ccc(NC(=O)Nc3ccc(N(C)c4ccnc(Nc5ccc(CS(C)(=O)=O)cc5)n4)cc3)cc2)CC1.Cl [GW827654] | 62 | 100 | 94.2 | 81 | 0 | 58 | 0 | 38 | 57 | 0
O=C(Nc1n[nH]c2nc(-c3ccccc3O)ccc12)C1CC1 [SB-711880] | 17 | 68 | 44 | 55 | 0 | 0 | 0 | 0 | 0 | 3
CC(=O)Nc1cn2nc(Oc3cccc(NC(=O)c4cccc(C(F)(F)F)c4)c3)ccc2n1 | 0 | 100 | 99.9 | 99.3 | 0 | 0 | 0 | 31 | 0 | 0
N#CC1(c2cccc(C(=O)Nc3cccc(Oc4ccc5nc(NC(=O)C6CC6)sc5n4)c3)c2)CC1 | 3 | 100 | 98.7 | 95 | 0 | 0 | 3 | 1 | 0 | 40
CCn1cnc2c(NCc3ccccc3)ncnc21 [SKF-96418] | 0 | 21 | 9 | 0 | 0 | 0 | 0 | 0 | 0 | 0
CN(C)c1ncnc2nc[nH]c12 [SKF-31736] | 30 | 38 | 27 | 0 | 0 | 1 | 0 | 0 | 0 | 0
Cl.Cl.NC(CNC(=O)c1cc(Br)c(-c2ccnc3[nH]ccc23)s1)c1ccccc1 (stereo not drawn) [GSK1322949] | 82 | 21 | 10 | 25 | 0 | 38 | 0 | 10 | 0 | 40
Cc1ccccc1CC(=O)N1CCc2cc(-c3cn(C)c4ncnc(N)c34)ccc21 [GSK2603346] | 3 | 50 | 25 | 29 | 0 | 0 | 0 | 65 | 11 | 3

Compound | %Inh (AAK1) [%] | %Inh (ABL1-nonphosphorylated) [%] | %Inh (ABL1-phosphorylated) [%] | %Inh (ABL2) [%] | %Inh (ACVR1B) [%] | %Inh (ACVR1) [%] | %Inh (ACVR2A) [%] | %Inh (ACVR2B) [%] | %Inh (ACVRL1) [%] | %Inh (ADCK3) [%]
O=C(Nc1c(F)cccc1F)c1cc(C(=O)c2ccccc2F)c[nH]1 [GSK1326180] | 0 | 0 | 0 | 0 | 20 | 0 | 0 | 0 | 9 | 11
COc1ccc(C2=C(Nc3cccc(O)c3)C(=O)NC2=O)cc1 [SB-390766] | 20 | 0 | 0 | 13 | 0 | 0 | 0 | 0 | 0 | 0
Cc1cc(-c2ccnc(Nc3cccc(C#N)c3)n2)cc(C)c1O [GSK1440913] | 79 | 25 | 1 | 37 | 0 | 96.5 | 8 | 88 | 17 | 35
Cc1nn2c(=O)cc(N3CCO[C@H](C)C3)nc2n1Cc1cccc(Cl)c1Cl [GSK2373693] | 1 | 0 | 0 | 14 | 22 | 0 | 14 | 0 | 0 | 15
COC(=O)Nc1nc2cc(Oc3ccc(NC(=O)Nc4cccc(SC)c4)cc3)ccc2[nH]1.Cl [GW697999] | 0 | 91.4 | 90.1 | 76 | 0 | 0 | 0 | 0 | 0 | 0
Cc1ccc(O)cc1Nc1ccnc2ccc(C(C)(C)C)cc12 [GW856805] | 10 | 98.1 | 99.6 | 90.2 | 24 | 24 | 8 | 62 | 1 | 0
CC(C)c1nc(-c2cccc(NS(=O)(=O)c3c(F)cccc3F)c2)c(-c2ccnc(Nc3ccc(N4CCOCC4)nc3)n2)s1.Cl [GSK1723980] | 7 | 99.7 | 95.6 | 99.4 | 89 | 95.9 | 0 | 81 | 83 | 100
Nc1ncc(-c2cn[nH]c2)c2scc(-c3ccc4c(c3)CCN4C(=O)Cc3ccccc3)c12 [GSK2593067] | 52 | 99.2 | 81 | 89 | 0 | 0 | 0 | 16 | 0 | 0
CC(C)NCC(Cc1ccccc1)NC(=O)c1cc(Br)c(-c2ccnc3[nH]ccc23)s1.Cl.Cl (stereo not drawn) [GSK1383281] | 25 | 0 | 14 | 5 | 0 | 0 | 0 | 0 | 0 | 14
CN(C)CCOc1ccc(-c2cc(-c3ccc(Cl)c(O)c3)c(-c3ccncc3)[nH]2)cc1.Cl.Cl [SB-684387] | 0 | 50 | 59 | 34 | 90.5 | 31 | 0 | 51 | 0 | 33
Cc1cc(-c2c(-c3ccc(F)cc3)ncn2CCCN2CCOCC2)nc(N)n1 [SB-222517] | 14 | 37 | 18 | 0 | 21 | 0 | 0 | 0 | 0 | 1
Cc1ccc(NC(=O)c2ccnc(N3CCCCC3)c2)cc1-c1ccc(C(=O)NCC2CC2)cc1 [GW775610] | 0 | 55 | 0 | 54 | 0 | 0 | 0 | 0 | 0 | 0
CN(c1ccc(F)c(NC(=O)c2cccc(OC(C)(C)C#N)c2Cl)c1)c1ccc2nc(NC(=O)C3CC3)sc2n1 | 2 | 99 | 92.6 | 89 | 0 | 0 | 0 | 0 | 0 | 0
Cn1cc(-c2ccc3c(c2)CCN3C(=O)Cc2cc(F)cc(F)c2F)c2c(N)ncnc21 [GSK2634140] | 0 | 82 | 29 | 57 | 15 | 0 | 0 | 0 | 0 | 6
Cn1cc(-c2cnc(N)c3c(-c4ccc5c(c4)CCN5C(=O)Cc4ccccc4)csc23)cn1 [GSK2593074] | 0 | 99.7 | 89 | 81 | 9 | 7 | 0 | 0 | 0 | 7
COc1cc(Nc2nccc(N3CCC(NC(=O)Nc4ccc5c(c4)OCO5)C3)n2)cc(OC)c1OC (stereo not drawn) [GSK1379766] | 66 | 0 | 0 | 0 | 0 | 11 | 0 | 0 | 0 | 0
